Source: PubChem BioAssay (NCI)
About 83,000 compounds went through this panel and 20% of them were active in at least one assay; those are over-represented in the sample as a whole.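 Each cell line was grown in a 96-well plate and treated with one concentration of compound for 48 hours. Values below 10 were considered active.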 Active and inactive are the calls of the source.

Test system: CCRF-CEM leukemia
Experiment: NCI-60 one-dose screen, 48 h (100 = growth as untreated, 0 = no growth, -100 = all killed)
Settings: 10 µM unless noted
Experimental: Growth inhibition of the CCRF-CEM human tumor cell line is measured as a screen for anti-cancer activity. Cells are grown in 96 well plates and exposed to the test compound for 48 hours. Compounds are tested at a single concentration, which is 10^-5 M for most compounds. The reported endpoint is percent growth (GI% or GIPRCNT), where numbers from 0 - 100% represent growth inhibition, and numbers from -100% - 0 represent cell death. For example, a value of 40 represents 60% growth inhibition. A value of 0 means no net growth occurred over the course of the experiment. A value of -40 indicates 40% of cells at the beginning of the experiment died by the end of the experiment. A value of -100 means all cells are dead at the end of the experiment.
NCI-60 Human Tumor Cell Lines Screen was performed using the standard one-dose NCI protocol, which is described in more detail at https://dtp.cancer.gov/discovery_development/nci-60/default.htm.
Compounds with GIPRCNT values below 10 were considered active. Activity score was based on GIPRCNT using the following formula: […]
Score is 0 for GIPRCNT values of 100 or above, 50 for GIPRCNT values of 0, and 100 for GIPRCNT values of -100.

| Structure (SMILES) | growth |
| --- | --- |
| C=CCOc1ccc(/C(Cl)=N/N=C(\Cl)c2cc(OC)c(OC)c(OC)c2)cc1 | 34% (inactive) |
| O=C(Nc1cccc(-n2ccc3c(NC(=O)c4ccccc4)nccc32)c1)Nc1ccc(Cl)c(C(F)(F)F)c1 | 4.74% (active) |
| COc1ccccc1P(c1ccccc1OC)c1ccccc1OC | 130% (inactive) |
| FC(F)(F)c1cn(CCN2CCOCC2)c2ncnc(Cl)c12 | 12.3% (inactive) |
| CCC1S/C(=N\N=C(/C)c2ccco2)N(c2ccccc2)C1=O (stereo not given) | -58.4% (active) |
| CNCCCOc1c(Br)cc(CCNC(=O)/C(Cc2ccc(OC)c(Br)c2)=N/O)cc1Br | 31.6% (inactive) |
| CC[C@H]1[C@@H]2C=C[C@@H]3[C@H]4C/C=C\C(=O)NCCC[C@@H]5NC(=O)/C(=C(O)/C=C/[C@@H]4C[C@@H]3[C@H]2C[C@H]1C)C5=O | -17% (active) |
| CC(Cl)(CCl)CS(=O)(=O)c1ccc(Cl)cc1 (stereo not given) | 109% (inactive) |
| O=C(Nc1cccc([N+](=O)[O-])c1)Nc1cccc([N+](=O)[O-])c1 | 15.5% (inactive) |
| Clc1ccc(OCc2nc(-c3ccccc3)n[nH]2)c(Cl)c1 | 85.9% (inactive) |
| COc1cc(-c2nc3sc(C)cn3c2/C=C2\C(=O)Nc3ccccc32)c(Br)c(OC)c1OC | 34.7% (inactive) |
| c1ccc2nc(Cn3cc[n+](Cc4ccc5ccccc5n4)c3)ccc2c1 | 80% (inactive) |
| Cc1cn([C@]2(CF)O[C@H](CO)C2C)c(=O)[nH]c1=O (stereo not given in full) | 114% (inactive) |
| CCCCCCCCCCCC(=O)OCCNC(=O)C[n+]1ccccc1 | 98.1% (inactive) |
| O=C(Nc1ccc(F)cc1)Nc1ccc(Br)c(C(F)(F)F)c1 | 6.73% (active) |
| C/C(=N\N=C1/SCC(=O)N1c1ccccc1)c1ccco1 | -63.9% (active) |
| COc1ccc(-c2c(C#N)cnc(N)c2-c2nc3cc(C)c(C)cc3[nH]2)cc1 | 90.5% (inactive) |
| Nn1c(CN2CCN(c3cc4c(cc3F)c(=O)c(C(=O)O)cn4C3CC3)CC2)n[nH]c1=S | 98.8% (inactive) |
| COc1ccc2c(-c3ccc(F)cc3)c(C#N)c(=NC(C)=O)oc2c1 | 13.1% (inactive) |
| O=c1c2ccccc2[nH]n1Cc1ccc2c(c1)OCO2 | 96.2% (inactive) |

| Structure (SMILES) | growth |
| --- | --- |
| O=C(O)c1ccc(-n2cc(/C=N/Nc3ccccc3F)c(-c3ccc(O)cc3)n2)cc1 | 41.5% (inactive) |
| CN(CCNCc1ccccn1)CCNCc1ccccn1 | 10.7% (inactive) |
| COc1cc(NS(=O)(=O)c2ccc(N)cc2)ncn1 | 105% (inactive) |
| COc1ccc(/C=N/C2=NNC(C)(c3ccccc3O)N2C(Cc2c[nH]c3ccccc23)C(=O)O)cc1 (stereo not given) | 19.7% (inactive) |
| CC(C)(CCN=C(N)Nc1ccccn1)c1ccc(C(F)(F)F)cc1 | 7.26% (active) |
| Nc1c(C(=O)O)[nH]c(=O)[nH]c1=O | 90.3% (inactive) |
| COc1cc(/C=C2/Oc3cc4occc4c(OC)c3C2=O)ccc1OCC(=O)Nc1ccncc1 | 103% (inactive) |
| CC(C)Cn1cnc2c3ccccc3nc(NCn3nc(-c4cc(Cl)cc(Cl)c4Cl)oc3=S)c21 | 6.87% (active) |
| NC(=S)NNC1CCCCC1 | 84.9% (inactive) |
| Cc1c(F)cccc1NC(=O)c1sc2nc3c(cc2c1N)CCCCC3 | 23.6% (inactive) |
| C[C@H]1C=C(C[C@@H](O)CC#CC#CCCCCC[C@@H](O)[C@H]2CCC(=O)O2)C(=O)O1 | 106% (inactive) |
| C=CCn1c(SCC(=O)Nc2ccc(/C(C)=N\O)cc2)nnc1-c1cc(-c2ccc(OC)cc2)nc2ccccc12 | 15% (inactive) |
| COC(=O)c1oc2c(C(=O)/C=C/c3ccc(OC)cc3)c(OCCN3CCOCC3)ccc2c1C | -38.4% (active) |
| Oc1ccccc1/C=N/c1ccccn1 | 116% (inactive) |
| CC(=O)Nc1ccc(OC(=O)c2ccccc2O)cc1 | 95.9% (inactive) |
| O=C1c2ccccc2OC=C(c2ccccc2)N1CCCCNc1ccc(F)cc1 | 63.7% (inactive) |
| Cc1cn(C2CC(N=[N+]=[N-])C(COP(=O)(O)OP(=O)(O)OP(=O)(O)O)O2)c(=O)[nH]c1=O (stereo not given) | -98% (active) |
| Cc1cc[n+](CCCC[n+]2ccc(C)cc2)cc1 | 91.7% (inactive) |
| COC(=O)c1oc2c(C(C)=O)c(OCCN3CCCCC3)ccc2c1C | 50.5% (inactive) |
| O=[N+]([O-])c1cccc2cc(S(=O)(=O)O)ccc12 | 94.6% (inactive) |
